Changes are numbered by the printed parent chain; changes in the protein carry UniProt numbers. Over roughly 16,000 sequences, “ka relative to ugcaugu” has its median near 0.0091; the highest 2% begin near 0.032. What follows is part of a selection rich in the highest values, with near analogues and random picks from the rest.
T1: RBFOX1 RRM (Homo sapiens, UniProt Q9NWB1 109-208)
T1 sequence: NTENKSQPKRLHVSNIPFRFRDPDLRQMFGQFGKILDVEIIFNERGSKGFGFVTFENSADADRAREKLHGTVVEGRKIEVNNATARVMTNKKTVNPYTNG

B1: AGCGUAU (DNA:RNA)
RNA: GGGAGACCGGAAUUCAGAUUGUCCAGCGUAUUUAAAUCCCGUCGUAGCCACCA
DNA 1: CAATCTGAATTCCGGTCTCCC
DNA 2: TGGTGGCTACGACGGGATT
B2: CCUGAUG (DNA:RNA)
RNA: B1 RNA with A25C, G26C, C27U, U29A, A30U, U31G
DNA 1: CAATCTGAATTCCGGTCTCCC
DNA 2: TGGTGGCTACGACGGGATT
B3: GCGUCGC (DNA:RNA)
RNA: GGGAGACCGGAAUUCAGAUUGUCCGCGUCGCUUAAAUCCCGUCGUAGCCACCA
DNA 1: CAATCTGAATTCCGGTCTCCC
DNA 2: TGGTGGCTACGACGGGATT
B4: GUGAUAC (DNA:RNA)
RNA: B3 RNA with C26U, U28A, C29U, G30A
DNA 1: CAATCTGAATTCCGGTCTCCC
DNA 2: TGGTGGCTACGACGGGATT
B5: CCGUGAG (DNA:RNA)
RNA: B3 RNA with G25C, C29G, G30A, C31G
DNA 1: CAATCTGAATTCCGGTCTCCC
DNA 2: TGGTGGCTACGACGGGATT
B6: GAACUGU (DNA:RNA)
RNA: B1 RNA with A25G, G26A, C27A, G28C, A30G
DNA 1: CAATCTGAATTCCGGTCTCCC
DNA 2: TGGTGGCTACGACGGGATT
B7: CCGGAUG (DNA:RNA)
RNA: B3 RNA with G25C, U28G, C29A, G30U, C31G
DNA 1: CAATCTGAATTCCGGTCTCCC
DNA 2: TGGTGGCTACGACGGGATT
B8: CGGGAUG (DNA:RNA)
RNA: B1 RNA with A25C, C27G, U29A, A30U, U31G
DNA 1: CAATCTGAATTCCGGTCTCCC
DNA 2: TGGTGGCTACGACGGGATT
B9: UUGGAUG (DNA:RNA)
RNA: B1 RNA with A25U, G26U, C27G, U29A, A30U, U31G
DNA 1: CAATCTGAATTCCGGTCTCCC
DNA 2: TGGTGGCTACGACGGGATT
B10: GUGGAGA (DNA:RNA)
RNA: B3 RNA with C26U, U28G, C29A, C31A
DNA 1: CAATCTGAATTCCGGTCTCCC
DNA 2: TGGTGGCTACGACGGGATT
B11: GGAGAUG (DNA:RNA)
RNA: B1 RNA with A25G, C27A, U29A, A30U, U31G
DNA 1: CAATCTGAATTCCGGTCTCCC
DNA 2: TGGTGGCTACGACGGGATT
B12: GGAUGUG (DNA:RNA)
RNA: B3 RNA with C26G, G27A, C29G, G30U, C31G
DNA 1: CAATCTGAATTCCGGTCTCCC
DNA 2: TGGTGGCTACGACGGGATT
B13: GGAUUGU (DNA:RNA)
RNA: B1 RNA with A25G, C27A, G28U, A30G
DNA 1: CAATCTGAATTCCGGTCTCCC
DNA 2: TGGTGGCTACGACGGGATT
B14: GGGGAUG (DNA:RNA)
RNA: B1 RNA with A25G, C27G, U29A, A30U, U31G
DNA 1: CAATCTGAATTCCGGTCTCCC
DNA 2: TGGTGGCTACGACGGGATT
B15: GUGGAUG (DNA:RNA)
RNA: B3 RNA with C26U, U28G, C29A, G30U, C31G
DNA 1: CAATCTGAATTCCGGTCTCCC
DNA 2: TGGTGGCTACGACGGGATT
B16: GGAUGUC (DNA:RNA)
RNA: B3 RNA with C26G, G27A, C29G, G30U
DNA 1: CAATCTGAATTCCGGTCTCCC
DNA 2: TGGTGGCTACGACGGGATT
B17: GGAUGUU (DNA:RNA)
RNA: B1 RNA with A25G, C27A, G28U, U29G, A30U
DNA 1: CAATCTGAATTCCGGTCTCCC
DNA 2: TGGTGGCTACGACGGGATT
B18: GGGAUGU (DNA:RNA)
RNA: B1 RNA with A25G, C27G, G28A, A30G
DNA 1: CAATCTGAATTCCGGTCTCCC
DNA 2: TGGTGGCTACGACGGGATT
B19: AACCAGU (DNA:RNA)
RNA: B1 RNA with G26A, G28C, U29A, A30G
DNA 1: CAATCTGAATTCCGGTCTCCC
DNA 2: TGGTGGCTACGACGGGATT
B20: AAUAAUU (DNA:RNA)
RNA: B1 RNA with G26A, C27U, G28A, U29A, A30U
DNA 1: CAATCTGAATTCCGGTCTCCC
DNA 2: TGGTGGCTACGACGGGATT
B21: UGUGACC (DNA:RNA)
RNA: B1 RNA with A25U, C27U, U29A, A30C, U31C
DNA 1: CAATCTGAATTCCGGTCTCCC
DNA 2: TGGTGGCTACGACGGGATT
B22: CAAGGCG (DNA:RNA)
RNA: B1 RNA with A25C, G26A, C27A, U29G, A30C, U31G
DNA 1: CAATCTGAATTCCGGTCTCCC
DNA 2: TGGTGGCTACGACGGGATT
B23: CUCGCUC (DNA:RNA)
RNA: B1 RNA with A25C, G26U, U29C, A30U, U31C
DNA 1: CAATCTGAATTCCGGTCTCCC
DNA 2: TGGTGGCTACGACGGGATT
B24: UUUUCCG (DNA:RNA)
RNA: B3 RNA with G25U, C26U, G27U, G30C, C31G
DNA 1: CAATCTGAATTCCGGTCTCCC
DNA 2: TGGTGGCTACGACGGGATT
B25: CAUCAAA (DNA:RNA)
RNA: B1 RNA with A25C, G26A, C27U, G28C, U29A, U31A
DNA 1: CAATCTGAATTCCGGTCTCCC
DNA 2: TGGTGGCTACGACGGGATT
B26: GCCGGCC (DNA:RNA)
RNA: B3 RNA with G27C, U28G, C29G, G30C
DNA 1: CAATCTGAATTCCGGTCTCCC
DNA 2: TGGTGGCTACGACGGGATT
B27: UACAGCU (DNA:RNA)
RNA: B1 RNA with A25U, G26A, G28A, U29G, A30C
DNA 1: CAATCTGAATTCCGGTCTCCC
DNA 2: TGGTGGCTACGACGGGATT
B28: UGCAUGU (DNA:RNA)
RNA: B1 RNA with A25U, G28A, A30G
DNA 1: CAATCTGAATTCCGGTCTCCC
DNA 2: TGGTGGCTACGACGGGATT
B29: UGCAUUU (DNA:RNA)
RNA: B1 RNA with A25U, G28A, A30U
DNA 1: CAATCTGAATTCCGGTCTCCC
DNA 2: TGGTGGCTACGACGGGATT
B30: CUGCAUA (DNA:RNA)
RNA: B3 RNA with G25C, C26U, U28C, C29A, G30U, C31A
DNA 1: CAATCTGAATTCCGGTCTCCC
DNA 2: TGGTGGCTACGACGGGATT
B31: CUGCAUG (DNA:RNA)
RNA: B3 RNA with G25C, C26U, U28C, C29A, G30U, C31G
DNA 1: CAATCTGAATTCCGGTCTCCC
DNA 2: TGGTGGCTACGACGGGATT
B32: CUGCAUC (DNA:RNA)
RNA: B3 RNA with G25C, C26U, U28C, C29A, G30U
DNA 1: CAATCTGAATTCCGGTCTCCC
DNA 2: TGGTGGCTACGACGGGATT
B33: UGCAUAU (DNA:RNA)
RNA: B1 RNA with A25U, G28A
DNA 1: CAATCTGAATTCCGGTCTCCC
DNA 2: TGGTGGCTACGACGGGATT

biological target: T1, RBFOX1 RRM; assay: EMSA; HiTS-Eq, 1 nM pool, 10 min; buffer printed only for the single-RNA assays: 10 mM Tris pH 7.5, 150 mM NaCl, 3.4 mM EDTA, 0.001% NP-40, 30 C; details: tags: His6 N-terminal (pET28a); label: 5' 32P
Procedure, shortened: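 A pool of RNA with 7 randomized nucleotides, 5′-radiolabelled and with DNA-annealed flanks, was equilibrated at 1 nM for 10 min in 50 µL with purified RbFox RRM, wild type or mutant, across increasing protein concentrations. Free RNA was separated by 8% native PAGE, excised, reverse-transcribed, barcoded by PCR and sequenced. Relative association constants were obtained from read-count changes of each RNA species versus the control reaction and normalised to the cognate motif.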

| Binder | binding signal |
| --- | --- |
| B1 | 0.00639 KA relative to UGCAUGU |
| B2 | 0.0205 KA relative to UGCAUGU |
| B3 | 0.0157 KA relative to UGCAUGU |
| B4 | 0.00876 KA relative to UGCAUGU |
| B5 | 0.0105 KA relative to UGCAUGU |
| B6 | 0.0163 KA relative to UGCAUGU |
| B7 | 0.00955 KA relative to UGCAUGU |
| B8 | 0.0412 KA relative to UGCAUGU |
| B9 | 0.0302 KA relative to UGCAUGU |
| B10 | 0.0173 KA relative to UGCAUGU |
| B11 | 0.0269 KA relative to UGCAUGU |
| B12 | 0.0207 KA relative to UGCAUGU |
| B13 | 0.0266 KA relative to UGCAUGU |
| B14 | 0.0389 KA relative to UGCAUGU |
| B15 | 0.0371 KA relative to UGCAUGU |
| B16 | 0.027 KA relative to UGCAUGU |
| B17 | 0.0216 KA relative to UGCAUGU |

| Binder | binding signal |
| --- | --- |
| B18 | 0.048 KA relative to UGCAUGU |
| B19 | 0.000945 KA relative to UGCAUGU |
| B20 | 0.00136 KA relative to UGCAUGU |
| B21 | 0.0155 KA relative to UGCAUGU |
| B22 | 0.00837 KA relative to UGCAUGU |
| B23 | 0.00968 KA relative to UGCAUGU |
| B24 | 0.0112 KA relative to UGCAUGU |
| B25 | 0.00054 KA relative to UGCAUGU |
| B26 | 0.0116 KA relative to UGCAUGU |
| B27 | 0.00395 KA relative to UGCAUGU |
| B28 | 1 KA relative to UGCAUGU |
| B29 | 0.0179 KA relative to UGCAUGU |
| B30 | 0.017 KA relative to UGCAUGU |
| B31 | 1.04 KA relative to UGCAUGU |
| B32 | 0.0212 KA relative to UGCAUGU |
| B33 | 0.0115 KA relative to UGCAUGU |

— article PMC9911399, “Two distinct binding modes provide the RNA-binding protein RbFox with extraordinary sequence specificity”
